Test results published in PubChem BioAssay (NCI).
Compounds without any hit were thinned out: in the full panel of roughly 83,000, 20% have a hit.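 Activity criterion: percent growth below 10, measured after cells in 96-well plates were exposed to a single compound concentration for 48 hours.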 A number with no mark means an inactive call. Activity calls are given as the source filed them.

Experiments:
Assay in all cases: NCI-60 one-dose screen, 48 h (100 = growth as untreated, 0 = no growth, -100 = all killed)
Settings in all cases: 10 µM unless noted
SK-MEL-2 melanoma = tested on: SK-MEL-2 melanoma
EKVX NSCLC = tested on: EKVX NSCLC
SN12C renal = tested on: SN12C renal
UO-31 renal = tested on: UO-31 renal
TK-10 renal = tested on: TK-10 renal
ACHN renal = tested on: ACHN renal
CAKI-1 renal = tested on: CAKI-1 renal
A498 renal = tested on: A498 renal
CCRF-CEM leukemia = tested on: CCRF-CEM leukemia
MOLT-4 leukemia = tested on: MOLT-4 leukemia
RPMI-8226 leukemia = tested on: RPMI-8226 leukemia
OVCAR-8 ovarian = tested on: OVCAR-8 ovarian
OVCAR-5 ovarian = tested on: OVCAR-5 ovarian
OVCAR-4 ovarian = tested on: OVCAR-4 ovarian
SK-OV-3 ovarian = tested on: SK-OV-3 ovarian
HS 578T breast = tested on: HS 578T breast
NCI/ADR-RES ovarian = tested on: NCI/ADR-RES ovarian
SR leukemia = tested on: SR leukemia
IGROV1 ovarian = tested on: IGROV1 ovarian
OVCAR-3 ovarian = tested on: OVCAR-3 ovarian

| Structure (SMILES) | growth (SK-MEL-2 melanoma) | growth (EKVX NSCLC) | growth (SN12C renal) | growth (UO-31 renal) | growth (TK-10 renal) | growth (ACHN renal) | growth (CAKI-1 renal) | growth (A498 renal) | growth (CCRF-CEM leukemia) | growth (MOLT-4 leukemia) | growth (RPMI-8226 leukemia) | growth (OVCAR-8 ovarian) | growth (OVCAR-5 ovarian) | growth (OVCAR-4 ovarian) | growth (SK-OV-3 ovarian) | growth (HS 578T breast) | growth (NCI/ADR-RES ovarian) | growth (SR leukemia) | growth (IGROV1 ovarian) | growth (OVCAR-3 ovarian) |
| --- | --- | --- | --- | --- | --- | --- | --- | --- | --- | --- | --- | --- | --- | --- | --- | --- | --- | --- | --- | --- |
| CCCCCCCCN(CCCCCCCC)CCCCCCNc1cc(OC)cc2cccnc12 | 105% | 87.4% | 63.4% | 55.2% | 118% | 91.4% | 72% | 110% | -59% (active) | 50% | 52.3% | 73.3% | 92.4% | 82.7% | 102% | 111% | 80.2% | – | – | – |
| CCOC(=O)c1cc(C(=O)c2cc(OC)c(OC)c(OC)c2)n2c1ccc1ccccc12 | 50.2% | 52.2% | 25.3% | 32.2% | 80.6% | 33.5% | 27.3% | -10.9% (active) | 8.36% (active) | – | 11.2% | 32.7% | 46.5% | 40.8% | 34.7% | 11.6% | 18% | 10.8% | 31.4% | -17.3% (active) |
| CCNc1nc(S(=O)(=O)CC)nc2ccccc12 | 94.6% | 95% | 101% | 82.4% | 112% | 86.1% | 72.8% | 113% | 86.6% | 91% | 87.5% | 99.8% | 104% | 99.7% | 96.6% | 93.6% | 111% | – | 104% | 98% |
| CN(C)CCCN(c1nc(C(Cl)(Cl)Cl)ns1)c1nc(C(Cl)(Cl)Cl)ns1 | 47% | 55.1% | 41.8% | -84.7% (active) | 63.5% | 54.6% | 43.9% | 73.7% | 30.3% | 3.33% (active) | 9.37% (active) | 55.3% | 66.5% | – | 86.6% | 46% | 48.8% | – | 36.6% | 31.7% |
| CC(C)C1=CC2=C(C=O)C[C@@H]3[C@](C)(CCC[C@@]3(C)C(=O)OCC#CCN3CCCC3)[C@H]2CC1 | 94% | 98.2% | 83.7% | 61.6% | 93.6% | 97.3% | 105% | 88.6% | 63.9% | 66.9% | 33.8% | 77.9% | 88.1% | 78.1% | 81.8% | 67.9% | 82.2% | – | 75.4% | 88.7% |
| CN(C)c1cccc2c(S(=O)(=O)/N=C(\N)Nc3nc4ccccc4s3)cccc12 | 15.3% | 71.3% | 88.4% | 56.8% | 91.4% | 84.2% | 54% | 74.5% | 69.1% | 60.6% | 62% | 70.6% | 84.2% | 82.4% | 46.6% | 68% | 48% | – | 51.7% | – |
| COC(=O)[C@]12CC[C@@H](C)[C@H](C)[C@@H]1C1=CC[C@@H]3[C@@]4(C)C(C=O)=C[C@@](C)(COC(=O)c5ccco5)[C@@H]4[C@H](O)C[C@@]3(C)[C@]1(C)CC2 | -44.4% (active) | -18.1% (active) | -19.7% (active) | -76.3% (active) | 11.5% | -47.7% (active) | -6.76% (active) | -2.1% (active) | -24.1% (active) | -0.738% (active) | -26.8% (active) | -3.22% (active) | -20.9% (active) | -0.264% (active) | 18.7% | -9.48% (active) | 0.299% (active) | – | 5.24% (active) | -75.5% (active) |
| COc1ccc(Nc2[nH]n3c(=O)cc(-c4ccccc4)nc3c2C(=O)Nc2ccc(C)cc2)c(OC)c1 | 103% | 89.8% | 85.9% | 74.7% | 108% | 88.5% | 90.4% | 108% | 66.5% | 69.4% | 108% | 79.4% | 92% | 89.6% | 91.2% | 78.1% | 108% | – | 102% | 98.7% |
| NC(=S)N/N=C(/CCN1CCCC1)CC(C1=C(O)C2=CCCCC2OC1=O)c1ccccc1 (centres undefined) | 93.2% | 63.3% | 85.3% | 64.5% | 120% | 89.4% | 98.6% | 109% | 48.9% | 64.8% | 73.9% | 88.2% | 96.9% | 62.2% | 94.3% | 96.7% | 40.4% | – | 52.8% | 21.8% |
| CN(C[C@H]1Cc2c(cccc2N2CCN(c3ncccn3)CC2)CN1)[C@H]1CCCc2cccnc21 | 68.8% | 37.7% | 39.9% | 16.9% | 38% | 35.5% | 33.5% | 58.1% | 22.4% | 27.9% | 27.1% | 30% | 52.8% | 52.9% | 39.5% | 73.1% | 9.46% (active) | – | 37.1% | 34% |
| COc1ccc(/C=C\c2cc(OC)c(OC)c(OC)c2)cc1OC(=O)c1cccc(Cn2cc(CCOC(=O)c3cccc(Cn4nnc5c4C(=O)c4ccccc4C5=O)c3)nn2)c1 | 50.9% | 58.3% | 18.9% | 36.6% | 76.4% | 17.2% | 31.2% | -4.1% (active) | 8.91% (active) | – | 12.4% | 16% | 28.8% | 31.6% | 41.7% | 5.15% (active) | 11.5% | 12.5% | 16.1% | -10.1% (active) |
| CCCCCCCCCCCCCCCCCCNC(=O)[C@H]1CSC(c2cccs2)N1 (some centres undefined) | -86.7% (active) | 3.9% (active) | -84.2% (active) | 45.6% | 29.9% | 67.9% | -0.0289% (active) | 68.1% | -33.4% (active) | – | -51.1% (active) | -23% (active) | -54.1% (active) | 42.2% | 39.7% | -31.7% (active) | -45.3% (active) | -41.2% (active) | 2.04% (active) | -17.3% (active) |
| Nc1nc(Nc2cc(Cl)cc(Cl)c2)nn1S(=O)(=O)c1ccc2ccccc2c1 | 79.2% | 53.6% | 43.3% | 14.7% | 63.5% | 29.2% | 64.1% | 15.4% | 57.9% | 37.6% | 66.5% | 40.6% | 68.3% | 72.5% | 59.5% | 40.5% | 37.1% | – | 20.3% | 60.1% |
| O=C(c1ccccc1)c1c(/C=C/c2ccccc2)c2ccccc2[nH]c1=O | 92.6% | 98.2% | 92.7% | 73.6% | 97.8% | 93.5% | 91.8% | 97.6% | 87.6% | 84.1% | 94.6% | 90.9% | 90.4% | 97.7% | 102% | 88.7% | 97.5% | – | 95.4% | 97.6% |
| CCOC(=O)CC(=O)OC | 107% | 99.1% | 108% | 90.4% | 106% | 107% | 91.2% | 92.2% | 97.5% | 83.3% | 97.4% | 103% | 101% | 100% | 101% | 114% | 113% | – | 111% | 123% |
| Cc1ccc(C(=O)C2=Cc3cc4ccccc4n3Cc3cnnn32)cc1 | 94.4% | 107% | 94.5% | 95.8% | 94.9% | 109% | 101% | 107% | 103% | 101% | 99.9% | 106% | 96.2% | 104% | 99.6% | 94% | 108% | – | 104% | – |
